# According to ChEMBL document CHEMBL3988442, “University of Dundee, Small-Polar-MMV Screening Library” (2021):
# For some assays here: Measured potencies and affinities stand elsewhere.
# What was measured:
# Parameters in all cases: scale not given: direction of the effect not stated beside the values
# [1] = molecular target: Protein translocase subunit SecA (Escherichia coli (strain K12)) (UniProt P10408); assay: Assay to Identify E. coli SecA ATPase Inhibitors; type: functional; conditions: 30 µM
# Chain of Protein translocase subunit SecA (Escherichia coli (strain K12)) (P10408 whole entry): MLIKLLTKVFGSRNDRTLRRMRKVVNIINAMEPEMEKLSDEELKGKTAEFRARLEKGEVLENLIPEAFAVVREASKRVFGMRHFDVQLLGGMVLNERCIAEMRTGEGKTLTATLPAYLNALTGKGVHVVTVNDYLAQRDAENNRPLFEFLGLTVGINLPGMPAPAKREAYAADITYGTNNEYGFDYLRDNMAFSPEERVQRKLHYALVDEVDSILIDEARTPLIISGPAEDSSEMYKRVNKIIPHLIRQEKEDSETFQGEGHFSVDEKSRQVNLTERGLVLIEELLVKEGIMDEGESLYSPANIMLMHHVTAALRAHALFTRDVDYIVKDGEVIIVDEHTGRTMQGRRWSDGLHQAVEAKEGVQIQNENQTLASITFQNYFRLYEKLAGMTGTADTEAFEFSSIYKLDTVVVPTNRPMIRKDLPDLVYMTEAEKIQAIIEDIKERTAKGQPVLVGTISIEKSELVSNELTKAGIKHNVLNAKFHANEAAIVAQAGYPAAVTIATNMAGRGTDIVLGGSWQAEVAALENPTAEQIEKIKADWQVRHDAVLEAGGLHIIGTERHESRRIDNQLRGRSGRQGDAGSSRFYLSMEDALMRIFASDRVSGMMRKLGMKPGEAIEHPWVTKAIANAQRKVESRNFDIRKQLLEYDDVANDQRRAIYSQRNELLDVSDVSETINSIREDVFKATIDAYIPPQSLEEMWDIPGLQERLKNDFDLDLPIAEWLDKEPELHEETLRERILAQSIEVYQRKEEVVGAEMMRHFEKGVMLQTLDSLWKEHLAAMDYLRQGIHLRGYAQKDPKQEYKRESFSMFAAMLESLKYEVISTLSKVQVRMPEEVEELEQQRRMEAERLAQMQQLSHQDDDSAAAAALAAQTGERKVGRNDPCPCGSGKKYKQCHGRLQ
# [2] = molecular target: T1, Ubiquitin-activating enzyme e1, putative (Leishmania donovani (strain BPK282A1)) (UniProt E9BSI1); assay: Leishmania donovani Ubiquitin Activating Enzyme (LdE1); type: functional; conditions: 30 µM
# T1 sequence (whole entry): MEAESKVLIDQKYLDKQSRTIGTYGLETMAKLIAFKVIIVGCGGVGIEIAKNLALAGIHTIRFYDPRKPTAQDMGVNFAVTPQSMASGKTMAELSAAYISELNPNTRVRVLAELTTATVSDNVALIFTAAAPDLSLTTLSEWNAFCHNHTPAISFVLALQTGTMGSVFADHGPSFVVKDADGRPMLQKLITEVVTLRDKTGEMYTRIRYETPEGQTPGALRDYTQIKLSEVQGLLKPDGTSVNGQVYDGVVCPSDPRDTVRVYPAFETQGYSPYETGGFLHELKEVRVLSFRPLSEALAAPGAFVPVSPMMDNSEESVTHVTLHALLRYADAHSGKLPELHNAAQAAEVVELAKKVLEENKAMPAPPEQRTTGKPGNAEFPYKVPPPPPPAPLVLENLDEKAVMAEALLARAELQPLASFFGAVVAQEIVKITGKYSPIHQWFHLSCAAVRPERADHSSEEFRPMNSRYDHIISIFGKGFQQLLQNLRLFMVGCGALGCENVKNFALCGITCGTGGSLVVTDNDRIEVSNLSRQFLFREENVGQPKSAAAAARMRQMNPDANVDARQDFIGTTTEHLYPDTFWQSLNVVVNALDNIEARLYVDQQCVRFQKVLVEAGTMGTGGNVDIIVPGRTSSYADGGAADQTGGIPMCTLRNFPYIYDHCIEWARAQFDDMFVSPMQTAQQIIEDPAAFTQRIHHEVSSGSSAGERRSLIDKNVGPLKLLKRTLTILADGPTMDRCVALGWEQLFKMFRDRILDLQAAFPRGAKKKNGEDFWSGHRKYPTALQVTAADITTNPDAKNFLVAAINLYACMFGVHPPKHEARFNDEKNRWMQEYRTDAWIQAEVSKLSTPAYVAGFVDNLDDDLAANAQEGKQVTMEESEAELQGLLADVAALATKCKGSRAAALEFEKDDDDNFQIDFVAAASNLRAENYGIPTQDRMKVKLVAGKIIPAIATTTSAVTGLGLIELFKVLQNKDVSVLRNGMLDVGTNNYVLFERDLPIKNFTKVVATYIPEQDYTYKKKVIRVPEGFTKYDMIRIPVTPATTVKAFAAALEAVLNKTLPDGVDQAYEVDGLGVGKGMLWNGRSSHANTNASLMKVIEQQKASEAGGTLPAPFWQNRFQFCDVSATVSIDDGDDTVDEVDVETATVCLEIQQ
# [3] = molecular target: AMP-activated protein kinase, AMPK (Homo sapiens) (UniProt P54646+O43741+P54619+Q9UGJ0+Q9Y478+Q13131+Q9UGI9); assay: AMP-dependent Kinase enzyme assay. An in vitro enzyme assay that detects ADP turnover that is directly proportional to AMPK activity. This uses naive AMPK that is activated during the assay with MK-8722; type: functional; conditions: 30 µM
# [4] = molecular target: Sialic acid-binding Ig-like lectin 9 (Homo sapiens) (UniProt Q9Y336); assay: Hs-Siglec9 ALPHAscreen SOP 20170721; conditions: 10 µM
# Chain of Sialic acid-binding Ig-like lectin 9 (Homo sapiens) (Q9Y336 whole entry): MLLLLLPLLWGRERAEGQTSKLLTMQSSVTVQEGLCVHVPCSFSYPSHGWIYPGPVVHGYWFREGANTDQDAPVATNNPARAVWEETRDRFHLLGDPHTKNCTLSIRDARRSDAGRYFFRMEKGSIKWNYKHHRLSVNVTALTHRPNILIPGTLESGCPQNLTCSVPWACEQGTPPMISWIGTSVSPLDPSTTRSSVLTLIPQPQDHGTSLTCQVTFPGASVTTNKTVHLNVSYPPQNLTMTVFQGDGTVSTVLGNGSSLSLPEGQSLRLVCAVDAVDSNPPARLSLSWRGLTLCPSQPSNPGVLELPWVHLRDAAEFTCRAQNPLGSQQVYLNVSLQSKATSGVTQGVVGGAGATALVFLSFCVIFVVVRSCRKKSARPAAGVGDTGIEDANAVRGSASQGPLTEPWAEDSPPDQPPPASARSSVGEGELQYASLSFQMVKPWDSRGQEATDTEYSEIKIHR
# Trypanosoma cruzi = assay: Trypanosoma cruzi phosphomannomutase and mannose-1-phosphate guanylyltransferase assay; type: functional; conditions: 10 µM
# [5] = molecular target: T2, Arginase-2, mitochondrial (Homo sapiens) (UniProt P78540); assay: in vitro enzyme assay to detect the production of urea directly proportional to the activity of Arginase II; type: functional; conditions: 33.3 µM; note: in the data most compounds retested in dose-response had high values
# T2 sequence (whole entry): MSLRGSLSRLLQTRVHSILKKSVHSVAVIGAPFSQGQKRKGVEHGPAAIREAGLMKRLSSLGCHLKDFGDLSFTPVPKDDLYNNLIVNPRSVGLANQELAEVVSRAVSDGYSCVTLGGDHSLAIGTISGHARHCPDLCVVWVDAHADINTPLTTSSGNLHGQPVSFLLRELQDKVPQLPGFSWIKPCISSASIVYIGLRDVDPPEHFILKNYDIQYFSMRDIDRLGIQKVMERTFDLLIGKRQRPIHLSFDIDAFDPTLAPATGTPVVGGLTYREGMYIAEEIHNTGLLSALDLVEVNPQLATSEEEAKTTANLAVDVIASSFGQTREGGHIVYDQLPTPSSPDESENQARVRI
# [6] = molecular target: T3, Proteasome subunit beta (Trypanosoma cruzi) (UniProt O96673); assay: Trypanosoma cruzi proteasome chymotrypsin-like activity (TcProtChymo) assay.; note: in the data most compounds retested in dose-response had high values; type: functional; conditions: 9.37 µM
# T3 sequence (whole entry): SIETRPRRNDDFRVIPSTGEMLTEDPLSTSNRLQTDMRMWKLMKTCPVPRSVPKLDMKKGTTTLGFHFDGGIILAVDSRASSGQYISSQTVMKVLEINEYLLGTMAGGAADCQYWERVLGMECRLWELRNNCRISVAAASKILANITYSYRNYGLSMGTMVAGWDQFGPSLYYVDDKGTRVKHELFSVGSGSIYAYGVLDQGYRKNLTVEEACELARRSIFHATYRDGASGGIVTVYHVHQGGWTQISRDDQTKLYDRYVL
# Homo sapiens = species on record: Homo sapiens; assay: To identify inhibition of the IFN signalling (Jak-Stat) pathway via expression of an eGFP reporter gene under the control of an IFN-stimulated response element (ISRE) containing MxA promoter.; type: functional; conditions: 30 µM
# [7] = molecular target: T4, Tyrosyl-tRNA synthetase, putative (Trypanosoma cruzi (strain CL Brener)) (UniProt Q4DSP6); assay: Trypanosoma cruzi tyrosyl tRNA synthetase (TcYRS) _High Tyrosine SOP; type: functional; conditions: 30 µM; note: in the data most compounds retested in dose-response had high values
# T4 sequence (whole entry): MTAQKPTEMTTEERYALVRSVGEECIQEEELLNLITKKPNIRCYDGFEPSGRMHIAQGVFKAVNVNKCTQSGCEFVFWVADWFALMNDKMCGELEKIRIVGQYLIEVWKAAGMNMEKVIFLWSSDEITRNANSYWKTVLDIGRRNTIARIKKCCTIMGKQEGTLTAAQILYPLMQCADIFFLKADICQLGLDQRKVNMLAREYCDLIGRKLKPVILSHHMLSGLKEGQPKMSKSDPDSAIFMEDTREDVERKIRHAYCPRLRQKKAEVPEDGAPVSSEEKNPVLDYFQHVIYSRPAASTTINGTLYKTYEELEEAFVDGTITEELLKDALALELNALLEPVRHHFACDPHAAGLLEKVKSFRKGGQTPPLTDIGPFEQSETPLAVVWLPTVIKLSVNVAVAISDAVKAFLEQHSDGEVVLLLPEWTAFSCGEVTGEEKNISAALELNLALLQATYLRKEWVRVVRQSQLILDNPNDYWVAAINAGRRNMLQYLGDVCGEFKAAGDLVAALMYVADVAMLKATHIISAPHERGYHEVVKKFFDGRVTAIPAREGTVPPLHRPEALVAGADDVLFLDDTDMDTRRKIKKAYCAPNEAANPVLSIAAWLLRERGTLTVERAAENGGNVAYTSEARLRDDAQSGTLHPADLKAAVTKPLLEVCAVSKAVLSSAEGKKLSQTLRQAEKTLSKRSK
# [8] = molecular target: T4, Tyrosyl-tRNA synthetase, putative (Trypanosoma cruzi (strain CL Brener)); assay: Trypanosoma cruzi tyrosyl tRNA synthetase (TcYRS) SOP; type: functional; conditions: 30 µM
# [9] = molecular target: Chromo domain-containing protein 1 (Saccharomyces cerevisiae (strain ATCC 204508 / S288c) (Baker's yeast)) (UniProt P32657); assay: ScCHD-1 Enzyme Inhibition Assay; type: functional; conditions: 30 µM; note: in the data most compounds retested in dose-response had high values
# Chain of Chromo domain-containing protein 1 (Saccharomyces cerevisiae (strain ATCC 204508 / S288c) (Baker's yeast)) (P32657 whole entry, the tested form may be a part): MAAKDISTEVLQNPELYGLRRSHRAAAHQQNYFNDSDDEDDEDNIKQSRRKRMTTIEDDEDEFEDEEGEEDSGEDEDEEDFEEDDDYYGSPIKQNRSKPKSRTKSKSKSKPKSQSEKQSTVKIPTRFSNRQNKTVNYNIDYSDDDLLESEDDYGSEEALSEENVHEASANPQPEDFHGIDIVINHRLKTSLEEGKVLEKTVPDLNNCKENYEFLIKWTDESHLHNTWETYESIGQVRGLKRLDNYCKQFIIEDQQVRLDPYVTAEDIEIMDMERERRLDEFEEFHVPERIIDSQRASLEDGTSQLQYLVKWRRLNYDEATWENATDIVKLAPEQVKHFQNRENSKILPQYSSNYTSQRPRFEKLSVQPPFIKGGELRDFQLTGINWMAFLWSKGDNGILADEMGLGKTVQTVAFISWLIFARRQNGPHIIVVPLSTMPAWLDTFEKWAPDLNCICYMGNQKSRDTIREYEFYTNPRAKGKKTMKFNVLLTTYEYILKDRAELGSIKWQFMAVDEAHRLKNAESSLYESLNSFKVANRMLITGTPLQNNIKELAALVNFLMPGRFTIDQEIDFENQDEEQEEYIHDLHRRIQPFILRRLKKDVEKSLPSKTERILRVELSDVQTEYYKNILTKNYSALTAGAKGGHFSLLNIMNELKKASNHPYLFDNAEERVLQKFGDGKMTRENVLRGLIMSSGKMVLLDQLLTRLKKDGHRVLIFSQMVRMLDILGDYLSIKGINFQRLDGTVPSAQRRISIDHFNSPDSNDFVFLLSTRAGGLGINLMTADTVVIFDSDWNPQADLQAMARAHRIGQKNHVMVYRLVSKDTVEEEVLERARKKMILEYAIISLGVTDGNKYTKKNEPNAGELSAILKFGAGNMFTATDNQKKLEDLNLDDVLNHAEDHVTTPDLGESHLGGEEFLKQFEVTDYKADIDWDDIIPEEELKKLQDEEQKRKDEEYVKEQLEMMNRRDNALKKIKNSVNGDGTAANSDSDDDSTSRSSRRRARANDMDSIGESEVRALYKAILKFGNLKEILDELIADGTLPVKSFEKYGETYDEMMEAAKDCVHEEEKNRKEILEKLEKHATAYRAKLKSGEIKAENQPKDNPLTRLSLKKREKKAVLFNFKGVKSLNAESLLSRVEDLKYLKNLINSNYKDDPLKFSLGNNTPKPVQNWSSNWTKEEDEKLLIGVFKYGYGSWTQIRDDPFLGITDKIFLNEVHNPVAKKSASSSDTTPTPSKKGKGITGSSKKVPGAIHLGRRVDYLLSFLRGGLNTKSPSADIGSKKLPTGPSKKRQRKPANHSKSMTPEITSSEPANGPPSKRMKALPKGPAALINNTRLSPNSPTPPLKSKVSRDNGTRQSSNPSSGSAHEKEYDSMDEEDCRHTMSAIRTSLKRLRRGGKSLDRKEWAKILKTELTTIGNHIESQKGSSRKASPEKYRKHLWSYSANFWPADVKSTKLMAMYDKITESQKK
Compound,Percent Effect [1] [%],Percent Effect [2] [%],Percent Effect [3] [%],Percent Effect [4] [%],Percent Effect (Trypanosoma cruzi) [%],Percent Effect [5] [%],Percent Effect [6] [%],Percent Effect (Homo sapiens) [%],Percent Effect [7] [%],Percent Effect [8] [%],Percent Effect [9] [%]
Cc1ccc(C2CCCCCN2Cc2cn(C)nc2C)s1 (configuration not stated),-9.52,18.2,0.0483,-1.66,1.48,-4.52,9.92,-5.04,0,14.1,-7.58
O=C(C1=CCCC1)N1CCC[C@]2(C[C@@H](Oc3ncccc3F)CO2)C1,-0.607,-5.48,-7.12,6.71,3.77,0.399,23.2,23.5,5.21,13.6,-3.32
CCC(=O)N1CC[C@@H](c2ccc3ccccc3c2)[C@H](O)C1,-3.58,8,-2.44,14.3,5.94,24,16.2,11.8,4.92,11.1,-8.24
O=C(CCNc1ncccn1)NCCc1ccn(-c2ccccc2)n1,-3.96,21.5,-1.83,-7.45,4.82,0.215,15.4,-2.32,6.25,20.2,-24.6
COC(=O)c1sccc1S(=O)(=O)N1CCC(Oc2ncccc2Cl)CC1,-6.92,-8.22,18.7,1.08,4.9,-0.455,3.02,35.1,-19.4,-20,-1.89
Cc1cc(C[C@@H]2COC[C@@H]2NC(=O)Cn2c(=O)oc3ccccc32)on1,-0.169,5.48,1.35,-2.12,3.33,8.64,1.77,-6.43,4.3,7.5,1.28
O=C(Cc1ccc(F)cc1)N1CCCCC1c1ccn2ccnc2n1 (configuration not stated),-2.25,-1.35,14.8,2.79,-2.96,-1.16,9.83,10.1,0,-1.3,-17.6
O=C(NCc1cc[nH]n1)NC1CCCN(c2ncccn2)C1 (configuration not stated),-1.16,10.5,6.14,-0.458,-4.58,-4.73,16,-3.24,4.25,13,-5.61
O=C(c1cnc(C2CC2)s1)N1CCCCC1Cn1cccn1 (configuration not stated),-2.96,1.27,4.54,-0.611,-1.13,-3.23,12.9,-2.91,2.08,7.59,-0.92
O=S(=O)(c1cccs1)N1CCCn2nnc(CN3CCCCC3)c2C1,-2.04,2.67,-7.89,2,2.7,-43.5,-0.513,-33.6,-1.04,2.5,-4.44
O=C(C1CCCc2[nH]ncc21)N1CCCC1 (configuration not stated),-2.14,-2.7,2.45,-7.51,-0.0978,-1.24,5.92,-17.4,-2.15,-6.17,-2.26
Cc1nc(C2(NCC(=O)NCCc3cccs3)CCCC2)no1,-2.85,7.89,-3.1,0.327,-4.38,-9.47,15.1,6.74,2.13,15.6,-1.92
O=C(c1cccc(CN2CCCC2)c1)N1CCCC(n2cncn2)C1 (configuration not stated),-4.8,21.6,-12.1,-3.07,-0.849,-10,16.2,23.3,6.4,16.1,-2.99
COCCCN(CCOC)C(=O)Nc1ccc(C)cc1C,-4.88,-7.89,-30.8,-2.12,-2.63,3.55,2.01,-18.5,-2.13,-2.6,6.01
CN(C)C(=O)[C@H]1C[C@@H]2CCN(C3CCOCC3)C[C@H]2O1,-0.651,2.67,-1.32,-3.17,4.44,-50.7,-1.03,-1.34,-1.04,-5,-4.08
CCSCCNC(=O)C(c1cccc(F)c1)N(C)C (configuration not stated),-5.79,8.11,-0.968,-3.42,-4.44,-0.952,13.8,20.7,6.88,7.32,-3.55
Cn1cnc(S(=O)(=O)NCCCN2CCOCC2)c1Cl,-3.33,2.7,-5.32,-2.1,-10.5,26.1,7.21,16.1,4.43,3.7,-8.3
Cn1cc(-c2cnc(N3CCOCC3)nc2)cc1C(=O)NCCO,-0.798,5.33,1.84,-0.344,-8.86,5.83,8.37,-3.42,0,6.41,-7.59
Cc1ccsc1CNc1cc(N2CCCC2CO)ncn1 (configuration not stated),-9.04,11.4,-19.2,6.66,1.33,-1.07,8.23,12.1,0,17.7,-31
COc1ccc(-c2nnc(SCC(=O)NCC(C)C)[nH]2)c(OC)c1,-5.51,18.4,1.07,-1.8,4.97,4.73,15.8,12.1,3.19,18.2,-1.07
CCc1ncc2c(n1)CN(Cc1nnc(C)o1)CC2,-0.796,2.74,-74,3.02,6.07,6.82,4.26,-5.4,4.3,7.5,-6.64
COc1ccc(CN2CCCC(Nc3cccc(F)c3)C2)cc1O (configuration not stated),-3.14,0,-3.77,-2,-0.293,-0.744,-5.06,53.9,2.15,6.17,1.38
